Reference: PubChem BioAssay AID1159580 (chemical genetic matrix, 2015)
“And” between values parts separate entries of the source, which are not always exact repeats. Equal values may be shown once. About 2,000 (36%) of roughly 5,500 compounds were called active. Another 18% or so got no clear call; they are omitted. No stated cut-off is given here; in the data, active means normalized growth mostly below about 0.91 (no sharp cut-off); inconclusive means no clear call, values can overlap the other calls; inactive means mostly above about 0.92. Some of the results follow.

Experiment: chemical genetic growth profiling, strain panel (AID 1159580);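 further: tested at 20 µM; growth read once vehicle control cultures reached saturation at 30 °C; 1 = growth at the plate median or of vehicle wells; lower values mean less growth of the strain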
Conditions: S. cerevisiae deletion strains, growth OD

Measured: normalized growth

COc1cc2c(cc1OC)[C@@H]1C(=O)c3ccc4c(c3O[C@@H]1CO2)C=CC(C)(C)O4
inactive: locus YAL013W, strain DEP1, hits give low values 0.993 | locus YAL021C, strain ccr4, hits give low values 1.05 | locus YAL026C, strain drs2, hits give low values 1.02 | locus YAL030W, strain snc1, hits give low values 1.02 | locus YBL061C, strain skt5, hits give low values 1.01 | locus YBR009C, strain hhf1, hits give low values 0.938 | locus YBR021W, strain FUR4, hits give low values 0.972 | locus YBR023C, strain chs3, hits give low values 1.01 | locus YBR171W, strain sec66, hits give low values 0.993 | locus YBR229C, strain ROT2, hits give low values 0.99 | locus YBR231C, strain swc5, hits give low values 0.99 | locus YBR279W, strain paf1, hits give low values 1.01 | locus YCL011C, strain gbp2, hits give low values 0.98 | locus YCL016C, strain dcc1, hits give low values 1 | locus YCL029C, strain bik1, hits give low values 0.971 | locus YCL069W, strain vba3, hits give low values 1 | locus YCR088W, strain abp1, hits give low values 1.01 | locus YDL005C, strain med2, hits give low values 1.03 | locus YDL035C, strain GPR1, hits give low values 0.976 | locus YDL040C, strain nat1, hits give low values 1 | locus YDL074C, strain BRE1, hits give low values 0.994 | locus YDL101C, strain DUN1, hits give low values 0.976 | locus YDL134C, strain PPH21, hits give low values 0.99 | locus YDL185W, strain tfp1, hits give low values 0.97 | locus YDL192W, strain arf1, hits give low values 0.964 | locus YDR001C, strain nth1, hits give low values 1.01 | locus YDR069C, strain doa4, hits give low values 1 | locus YDR101C, strain arx1, hits give low values 0.988 | locus YDR137W, strain rgp1, hits give low values 0.88 | locus YDR150W, strain NUM1, hits give low values 0.987 | locus YDR159W, strain sac3, hits give low values 0.898 | locus YDR162C, strain NBP2, hits give low values 1.01 | locus YDR195W, strain ref2 1.1 | locus YDR297W, strain sur2, hits give low values 0.993 | locus YDR318W, strain mcm21, hits give low values 0.966 | locus YDR334W, strain swr1, hits give low values 1.02 | locus YDR335W, strain msn5, hits give low values 1.02 | locus YDR388W, hits give low values 0.974 | locus YDR502C, strain sam2, hits give low values 0.981 | locus YEL003W, strain gim4, hits give low values 1.01 | locus YEL037C, strain rad23, hits give low values 1.03 | locus YEL061C, strain CIN8 (second series), hits give low values 1.02 | locus YEL061C, strain CIN8, hits give low values 0.995 | locus YER015W, strain faa2, hits give low values 1.01 | locus YER016W, strain bim1, hits give low values 1.01 | locus YER110C, hits give low values 0.962 | locus YER111C, strain swi4, hits give low values 1.04 | locus YER155C, strain BEM2 (second series), hits give low values 0.991 | locus YER155C, strain BEM2, hits give low values 0.988 | locus YER167W, strain BCK2, hits give low values 0.955 | locus YFR010W, strain ubp6, hits give low values 1.01 | locus YGL078C, strain dbp3, hits give low values 0.973 | locus YGL086W, strain mad1, hits give low values 0.958 | locus YGL167C, strain pmr1, hits give low values 1 | locus YGL173C, strain kem1, hits give low values 0.978 | locus YGL227W, strain vid30, hits give low values 1 | locus YGL240W, strain doc1, hits give low values 0.98 | locus YGL248W, strain PDE1, hits give low values 0.986 | locus YGL253W, strain hxk2, hits give low values 0.996 | locus YGR078C, strain PAC10, hits give low values 1.01 | locus YGR135W, strain pre9, hits give low values 0.987 | locus YGR229C, strain SMI1, hits give low values 0.983 | locus YGR252W, strain gcn5, hits give low values 0.891 | locus YHR013C, strain ard1, hits give low values 0.993 | locus YHR027C, strain rpn1, hits give low values 1 | locus YHR030C, strain SLT2, hits give low values 0.986 and 0.96 | locus YHR079C, strain IRE1 (second series), hits give low values 0.987 | locus YHR079C, strain IRE1, hits give low values 0.954 | locus YHR094C, strain hxt1, hits give low values 0.978 | locus YHR129C, strain ARP1, hits give low values 0.989 | locus YHR142W, strain chs7, hits give low values 0.996 | locus YHR200W, strain rpn10, hits give low values 0.965 | locus YIL066C, strain RNR3, hits give low values 0.964 | locus YIL073C, strain SPO22, hits give low values 0.937 | locus YIL125W, strain kgd1, hits give low values 0.979 | locus YIR030C, strain dcg1, hits give low values 0.979 | locus YJL092W, strain hpr5, hits give low values 1 | locus YJL095W, strain BCK1 (second series), hits give low values 0.988 | locus YJL095W, strain BCK1, hits give low values 0.998 and 0.956 | locus YJL115W, strain asf1, hits give low values 1.01 | locus YJL129C, strain trk1, hits give low values 0.985 | locus YJL134W, strain LCB3, hits give low values 0.975 | locus YJL154C, strain vps35, hits give low values 1.01 | locus YJL164C, strain tpk1, hits give low values 1 | locus YJL166W, strain qcr8, hits give low values 0.959 | locus YJL168C, strain set2, hits give low values 0.972 | locus YJL187C, strain SWE1 (second series), hits give low values 0.993 | locus YJR043C, strain POL32, hits give low values 0.987 | locus YJR066W, strain TOR1, hits give low values 0.915 | locus YJR075W, strain HOC1, hits give low values 0.973
active: locus YDR392W, strain spt3, hits give low values 0.607
